# Test results as given in the supplement of paper PMC8728848.
# The entries come from a sample that favours the strongest signals as a whole.
# B1: Gal 3C (Homo sapiens), P17931 (protein)
# chain: YGAPAGPLIVPYNLPLPGGVVPRMLITILGTVKPNANRIALDFQRGNDVAFHFNPRFNENNRRVIVCNTKLDNNWGREERQSVFPFESGKPFKIQVLVEPDHFKVAVNDAHLLQYNHRVKKLNEISKLGISGDIDLTSASYTMI
# Key:
# Assay in all cases: glycan array binding signal (z-score within array); higher = stronger binding
# Conditions in all cases: glycan notation: IUPAC condensed, linker removed
# [1] = target: Fuc(a1-2)Gal(b1-3)GlcNAc(b1-3)[Fuc(a1-2)Gal(b1-3)GlcNAc(b1-6)]GalNAc
# In short: (§1)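 Glycan array data came from 3228 arrays in the Consortium for Functional Glycomics database, and only arrays with an available protein sequence were kept. Glycan names were put into IUPAC-condensed notation, and columns mapping to the same glycan were averaged. The binding signal is a within-array Z-score, averaged across arrays of one protein sequence run at different concentrations or buffers and across linkers. A negative Z-score can be read as non-binding.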
# [2] = target: Fuc(a1-2)Gal(b1-4)GlcNAc(b1-3)Gal(b1-4)GlcNAc
# In short: as §1
# [3] = target: Fuc(a1-2)[Gal(a1-3)]Gal(b1-4)Glc
# In short: as §1
# [4] = target: Fuc(a1-2)[Gal(a1-3)]Gal(b1-4)[Fuc(a1-3)]GlcNAc
# In short: as §1
# [5] = target: Fuc(a1-2)[GalNAc(a1-3)]Gal(b1-3)GlcNAc(b1-6)GalNAc
# In short: as §1
# [6] = target: Fuc(a1-2)[GalNAc(a1-3)]Gal(b1-4)Glc
# In short: as §1
# [7] = target: Gal(a1-3)Gal(b1-4)[Fuc(a1-3)]GlcNAc
# In short: as §1
# Gal(a1-4)GlcNAc = target: Gal(a1-4)GlcNAc
# In short: as §1
# Gal(a1-6)Glc = target: Gal(a1-6)Glc
# In short: as §1
# [8] = target: Gal(b1-3)GlcNAc(a1-6)Gal(b1-4)GlcNAc
# In short: as §1
# [9] = target: Gal(b1-3)GlcNAc(b1-3)Gal(b1-3)GlcNAc
# In short: as §1
# [10] = target: Gal(b1-3)GlcNAc(b1-3)Gal(b1-4)GlcNAc(b1-3)Gal(b1-4)GlcNAc(b1-2)[Gal(b1-3)GlcNAc(b1-3)Gal(b1-4)GlcNAc(b1-3)Gal(b1-4)GlcNAc(b1-6)]Man(a1-6)[Gal(b1-3)GlcNAc(b1-3)Gal(b1-4)GlcNAc(b1-3)Gal(b1-4)GlcNAc(b1-2)Man(a1-3)]Man(b1-4)GlcNAc(b1-4)[Fuc(a1-6)]GlcNAc
# In short: as §1
# Gal(b1-3)GlcNAc6S = target: Gal(b1-3)GlcNAc6S
# In short: as §1
# [11] = target: Gal(b1-4)GlcNAc(b1-2)[Gal(b1-4)GlcNAc(b1-6)]Man(a1-6)[Gal(b1-4)GlcNAc(b1-2)Man(a1-3)]Man(b1-4)GlcNAc(b1-4)GlcNAc
# In short: as §1
# [12] = target: Gal(b1-4)GlcNAc(b1-3)Gal(b1-4)GlcNAc(b1-3)Gal(b1-4)GlcNAc(b1-2)Man(a1-3)[Gal(b1-4)GlcNAc(b1-3)Gal(b1-4)GlcNAc(b1-3)Gal(b1-4)GlcNAc(b1-2)Man(a1-6)]Man(b1-4)GlcNAc(b1-4)[Fuc(a1-6)]GlcNAc
# In short: as §1
# [13] = target: Gal(b1-4)GlcNAc(b1-3)Gal(b1-4)GlcNAc(b1-3)Gal(b1-4)GlcNAc(b1-2)[Gal(b1-4)GlcNAc(b1-3)Gal(b1-4)GlcNAc(b1-3)Gal(b1-4)GlcNAc(b1-6)]Man(a1-6)[Gal(b1-4)GlcNAc(b1-3)Gal(b1-4)GlcNAc(b1-3)Gal(b1-4)GlcNAc(b1-2)Man(a1-3)]Man(b1-4)GlcNAc(b1-4)[Fuc(a1-6)]GlcNAc
# In short: as §1
# [14] = target: Gal(b1-4)GlcNAc(b1-3)Gal(b1-4)GlcNAc(b1-3)Gal(b1-4)GlcNAc(b1-3)Gal(b1-4)GlcNAc(b1-2)Man(a1-3)[Gal(b1-4)GlcNAc(b1-3)Gal(b1-4)GlcNAc(b1-3)Gal(b1-4)GlcNAc(b1-3)Gal(b1-4)GlcNAc(b1-2)Man(a1-6)]Man(b1-4)GlcNAc(b1-4)GlcNAc
# In short: as §1
# [15] = target: Gal(b1-4)GlcNAc(b1-3)Gal(b1-4)GlcNAc(b1-3)Gal(b1-4)GlcNAc(b1-3)Gal(b1-4)GlcNAc(b1-2)Man(a1-3)[Gal(b1-4)GlcNAc(b1-3)Gal(b1-4)GlcNAc(b1-3)Gal(b1-4)GlcNAc(b1-3)Gal(b1-4)GlcNAc(b1-2)Man(a1-6)]Man(b1-4)GlcNAc(b1-4)[Fuc(a1-6)]GlcNAc
# In short: as §1
# [16] = target: Gal(b1-4)GlcNAc(b1-3)Gal(b1-4)GlcNAc(b1-3)Gal(b1-4)GlcNAc(b1-3)Gal(b1-4)GlcNAc(b1-2)[Gal(b1-4)GlcNAc(b1-3)Gal(b1-4)GlcNAc(b1-3)Gal(b1-4)GlcNAc(b1-3)Gal(b1-4)GlcNAc(b1-6)]Man(a1-6)[Gal(b1-4)GlcNAc(b1-3)Gal(b1-4)GlcNAc(b1-3)Gal(b1-4)GlcNAc(b1-3)Gal(b1-4)GlcNAc(b1-2)Man(a1-3)]Man(b1-4)GlcNAc(b1-4)[Fuc(a1-6)]GlcNAc
# In short: as §1
# [17] = target: Gal(b1-4)GlcNAc(b1-3)Gal(b1-4)GlcNAc(b1-3)Gal(b1-4)GlcNAc(b1-3)Gal(b1-4)GlcNAc(b1-3)Gal(b1-4)GlcNAc(b1-2)Man(a1-3)[Gal(b1-4)GlcNAc(b1-3)Gal(b1-4)GlcNAc(b1-3)Gal(b1-4)GlcNAc(b1-3)Gal(b1-4)GlcNAc(b1-3)Gal(b1-4)GlcNAc(b1-2)Man(a1-6)]Man(b1-4)GlcNAc(b1-4)GlcNAc
# In short: as §1
# [18] = target: Gal(b1-4)GlcNAc(b1-3)Gal(b1-4)GlcNAc(b1-3)Gal(b1-4)GlcNAc(b1-3)Gal(b1-4)GlcNAc(b1-3)Gal(b1-4)GlcNAc(b1-2)Man(a1-3)[Gal(b1-4)GlcNAc(b1-3)Gal(b1-4)GlcNAc(b1-3)Gal(b1-4)GlcNAc(b1-3)Gal(b1-4)GlcNAc(b1-3)Gal(b1-4)GlcNAc(b1-2)Man(a1-6)]Man(b1-4)GlcNAc(b1-4)[Fuc(a1-6)]GlcNAc
# In short: as §1
# [19] = target: Gal(b1-4)GlcNAc(b1-3)Gal(b1-4)GlcNAc(b1-3)Gal(b1-4)GlcNAc(b1-3)Gal(b1-4)GlcNAc(b1-3)Gal(b1-4)GlcNAc(b1-2)[Gal(b1-4)GlcNAc(b1-3)Gal(b1-4)GlcNAc(b1-3)Gal(b1-4)GlcNAc(b1-3)Gal(b1-4)GlcNAc(b1-3)Gal(b1-4)GlcNAc(b1-6)]Man(a1-6)[Gal(b1-4)GlcNAc(b1-3)Gal(b1-4)GlcNAc(b1-3)Gal(b1-4)GlcNAc(b1-3)Gal(b1-4)GlcNAc(b1-3)Gal(b1-4)GlcNAc(b1-2)Man(a1-3)]Man(b1-4)GlcNAc(b1-4)[Fuc(a1-6)]GlcNAc
# In short: as §1
# [20] = target: Gal(b1-4)GlcNAc(b1-3)Gal(b1-4)GlcNAc(b1-3)Gal(b1-4)GlcNAc(b1-3)Gal(b1-4)GlcNAc(b1-3)Gal(b1-4)GlcNAc(b1-3)Gal(b1-4)GlcNAc(b1-2)Man(a1-3)[Gal(b1-4)GlcNAc(b1-3)Gal(b1-4)GlcNAc(b1-3)Gal(b1-4)GlcNAc(b1-3)Gal(b1-4)GlcNAc(b1-3)Gal(b1-4)GlcNAc(b1-3)Gal(b1-4)GlcNAc(b1-2)Man(a1-6)]Man(b1-4)GlcNAc(b1-4)GlcNAc
# In short: as §1
# [21] = target: Gal(b1-4)GlcNAc(b1-6)[Gal(b1-4)GlcNAc(b1-3)]GalNAc
# In short: as §1
# Gal3S(b1-3)GalNAc = target: Gal3S(b1-3)GalNAc
# In short: as §1
# Gal3S4S(b1-4)GlcNAc = target: Gal3S4S(b1-4)GlcNAc
# In short: as §1
# Gal3S6S(b1-4)GlcNAc = target: Gal3S6S(b1-4)GlcNAc
# In short: as §1
# [22] = target: GalNAc(b1-4)GlcNAc(b1-2)Man
# In short: as §1
# [23] = target: GlcNAc(a1-4)Gal(b1-4)GlcNAc(b1-3)Gal(b1-4)GlcNAc
# In short: as §1
# [24] = target: GlcNAc(b1-2)Man(a1-3)[GlcNAc(b1-2)Man(a1-6)]Man(b1-4)GlcNAc(b1-4)GlcNAc
# In short: as §1
binder,measurement,setting,value
B1,glycan array binding signal (z-score),[1],-0.212
same,glycan array binding signal (z-score),[2],1.07
same,glycan array binding signal (z-score),[3],-0.106
same,glycan array binding signal (z-score),[4],-0.196
same,glycan array binding signal (z-score),[5],-0.229
same,glycan array binding signal (z-score),[6],-0.117
same,glycan array binding signal (z-score),[7],-0.259
same,glycan array binding signal (z-score),Gal(a1-4)GlcNAc,-0.295
same,glycan array binding signal (z-score),Gal(a1-6)Glc,-0.222
same,glycan array binding signal (z-score),[8],-0.269
same,glycan array binding signal (z-score),[9],-0.068
same,glycan array binding signal (z-score),[10],1.95
same,glycan array binding signal (z-score),Gal(b1-3)GlcNAc6S,-0.277
same,glycan array binding signal (z-score),[11],-0.222
same,glycan array binding signal (z-score),[12],4.24
same,glycan array binding signal (z-score),[13],4.41
same,glycan array binding signal (z-score),[14],5.03
same,glycan array binding signal (z-score),[15],4.24
same,glycan array binding signal (z-score),[16],4.44
same,glycan array binding signal (z-score),[17],4.06
same,glycan array binding signal (z-score),[18],6.46
same,glycan array binding signal (z-score),[19],6.39
same,glycan array binding signal (z-score),[20],4.39
same,glycan array binding signal (z-score),[21],-0.244
same,glycan array binding signal (z-score),Gal3S(b1-3)GalNAc,-0.289
same,glycan array binding signal (z-score),Gal3S4S(b1-4)GlcNAc,-0.291
same,glycan array binding signal (z-score),Gal3S6S(b1-4)GlcNAc,-0.289
same,glycan array binding signal (z-score),[22],-0.274
same,glycan array binding signal (z-score),[23],-0.2
same,glycan array binding signal (z-score),[24],-0.279
